Out of some 310,000 compounds screened, about 14,000 (4.5%) showed an effect of 50% or more. Effects have a minus sign here. The list comes from a sample in which strong results are over-represented; it also holds similar structures and randomly drawn compounds.
Biological target: human ether-à-go-go-related gene (hERG) potassium channel (human, UniProt Q12809)
Test: primary screen, population patch clamp on CHO cells stably expressing hERG; higher = less effect of the substance
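Further: peak tail current of the secondary pulse compared with the same well before compound.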

Chain of human ether-à-go-go-related gene (hERG) potassium channel (Q12809 whole entry, looked up): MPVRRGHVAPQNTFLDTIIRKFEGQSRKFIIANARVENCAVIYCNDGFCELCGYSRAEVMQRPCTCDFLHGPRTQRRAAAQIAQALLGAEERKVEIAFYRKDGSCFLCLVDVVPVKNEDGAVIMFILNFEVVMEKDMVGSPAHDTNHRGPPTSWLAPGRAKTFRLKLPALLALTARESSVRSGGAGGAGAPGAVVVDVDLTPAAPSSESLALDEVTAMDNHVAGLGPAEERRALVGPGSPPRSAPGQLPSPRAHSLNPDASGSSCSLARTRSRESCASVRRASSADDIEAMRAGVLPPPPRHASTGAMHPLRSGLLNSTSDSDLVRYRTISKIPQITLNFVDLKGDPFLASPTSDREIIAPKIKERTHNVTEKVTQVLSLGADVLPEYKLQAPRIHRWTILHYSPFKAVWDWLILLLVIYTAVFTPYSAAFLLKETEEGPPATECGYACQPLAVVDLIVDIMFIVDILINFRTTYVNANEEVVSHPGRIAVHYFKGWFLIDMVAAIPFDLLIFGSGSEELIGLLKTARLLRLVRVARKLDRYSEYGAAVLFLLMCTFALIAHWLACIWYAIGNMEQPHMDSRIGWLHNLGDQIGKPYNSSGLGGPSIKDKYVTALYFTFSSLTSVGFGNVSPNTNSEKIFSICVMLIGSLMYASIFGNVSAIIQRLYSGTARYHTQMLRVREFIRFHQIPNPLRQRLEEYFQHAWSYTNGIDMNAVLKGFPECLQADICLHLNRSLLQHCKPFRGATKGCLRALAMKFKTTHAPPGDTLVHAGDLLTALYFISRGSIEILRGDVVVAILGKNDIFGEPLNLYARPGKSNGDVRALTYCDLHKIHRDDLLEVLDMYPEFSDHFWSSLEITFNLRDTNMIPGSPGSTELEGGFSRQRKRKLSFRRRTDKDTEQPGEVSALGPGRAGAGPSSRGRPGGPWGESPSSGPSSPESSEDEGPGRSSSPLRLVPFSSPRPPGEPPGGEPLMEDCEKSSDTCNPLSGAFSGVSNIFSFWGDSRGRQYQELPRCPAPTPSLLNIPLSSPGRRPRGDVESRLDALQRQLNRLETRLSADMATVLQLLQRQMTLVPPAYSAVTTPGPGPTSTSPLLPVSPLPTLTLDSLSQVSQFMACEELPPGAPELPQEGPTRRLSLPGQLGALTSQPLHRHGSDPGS

Structure (SMILES)	hERG current change (%, negative = inhibition) at 10uM [%]
O=C(O)CN1C(=O)c2ccc(Oc3ccc([N+](=O)[O-])cc3)cc2C1=O	23.2
Clc1ccc(-c2nc(Cc3ccccc3)no2)cc1	11.9
CCOC(=O)CCCn1ncn2c(cc3occc32)c1=O	-0.3
N#C/C(=C\c1ccc(-c2cccc([N+](=O)[O-])c2)o1)C(=O)NCCN1CCOCC1	-47.2
COc1cc(OC)nc(Oc2ccccc2C(=O)Oc2ccc(C)cc2)n1	-25.1
Cc1sc2ncnc(NCc3cccnc3)c2c1C	-55
Cc1nc2ccccc2n1Cc1ccccc1	15.8
CCCCNC(=O)CNC(=O)c1nn(-c2ccc(OC)c(Cl)c2)c(=O)c2ccccc12	9.5
Cc1cc(Nc2nnnn2-c2ccccc2)n(-c2ccccc2)n1	-21.8
O=C1OCCC1Sc1nc2ccccc2c(=O)n1-c1ccc(F)cc1 (stereo not shown)	8.7
CC(=O)Nc1ccc(C(=O)NC(C)c2ccc(-n3ccnc3)cc2)cc1 (stereo not shown)	7.74
COC(=O)c1c(C)[nH]c(C(=O)OC(C)C(=O)N(C)C2CCCCC2)c1C (stereo not shown)	-2.13
Cn1c(=O)[nH]c(=O)c2c1nc(CN(Cc1ccccc1)Cc1ccccc1)n2CCN1CCOCC1	-16.6
COc1ccc(OCCCC(=O)NNC(=O)CCN2CCN(c3ccccc3)CC2)cc1	7.89
O=C(O)c1cc2c(cc1NC(=O)c1c(F)cccc1Cl)OCCCO2	5.08
Cl.O[C@@H](c1cc(C(F)(F)F)nc2c(C(F)(F)F)cccc12)[C@H]1CCCCN1	6.31
COc1ccc(CCNC(=O)c2ccc3nc(-c4ccco4)c(-c4ccco4)nc3c2)cc1OC	-0.346
COc1ccccc1Nc1nc(N)nc(CN2CCN(Cc3ccccc3)CC2)n1	-73.2
Cc1ccc(S(=O)(=O)NC2(C(F)(F)F)NC(=O)N(c3ccc(F)cc3)C2=O)cc1 (stereo not shown)	9.68
Cc1ccc(S(=O)(=O)CCC(=O)NCc2ccc(Cl)cc2)cc1	-3.96
Cc1cc(S(=O)(=O)NCc2cccnc2)ccc1F	-3.24
c1ccc(OCCn2cnc3ccccc32)cc1	-9.08

Structure (SMILES)	hERG current change (%, negative = inhibition) at 10uM [%]
COc1ccc(OC)c(NC2=C(Cl)C(=O)N(Cc3ccccc3)C2=O)c1	5.06
O=[N+]([O-])c1ccccc1CNC1CCCc2ccccc21 (stereo not shown)	-5.95
O=C(c1cccs1)N1CCC(c2nc(-c3ccc(S(=O)(=O)N4CCOCC4)cc3)no2)CC1	-68.8
Cc1ccc(NC(=O)CCNC(=O)c2ccc([N+](=O)[O-])cc2)cc1S(=O)(=O)N(C)C	-66.9
COc1ccc(OC)c(S(=O)(=O)NCc2ccccn2)c1	11.9
CCN(CC)S(=O)(=O)c1ccc2c(c1)c(=O)c(C(=O)NCCN(C)CCc1ccccc1)cn2C	-67.1
O=C(Nc1nccs1)c1ccc(F)c(S(=O)(=O)N2CCOCC2)c1	-18.8
Cc1csc(SC(C)C(=O)Nc2ccc3c(c2)OCCO3)n1 (stereo not shown)	6.25
Cc1c(/C(O)=C2/C(=O)C(=O)N(CCN3CCOCC3)C2c2cccs2)cnn1-c1ccccc1 (stereo not shown)	13.6
O=C(NCC(=O)N1CCN(Cc2ccccc2)CC1)c1ccc(Br)cc1	-53.5
CCOc1ccc(/C=C/C(=O)N(C)CC(=O)Nc2cccc(F)c2)cc1OCC	10.6
COc1ccc(CCN(C)C2CCCN(C(=O)c3sccc3C)C2)cc1OC (stereo not shown)	-55
Cc1cccc(NC(=O)c2ccco2)c1C	22.4
O=C(O)C(=O)O.c1ccc(CNCCc2ccc3c(c2)OCO3)nc1	2.74
COc1ccc(OCCn2cnc3ccccc32)cc1	0.789
CN(C)CCSc1nc(N)c2c3c(sc2n1)CN(C)CC3	9.66
COc1ccc(-c2cnnc(N/N=C/C(C)=C/c3ccccc3)n2)cc1	-9.57
O=C(CCc1ccc(S(=O)(=O)N2CCOCC2)cc1)N/N=C/c1ccc(O)c(O)c1O	18.9
CC1CCCN(C(=O)CCS(=O)(=O)c2ccc3c(c2)n(C)c(=O)c(=O)n3C)C1 (stereo not shown)	1.25
C[C@H](NC(=O)c1nc[nH]c1C(=O)N[C@@H](Cc1ccccc1)C(=O)OCc1ccccc1)C(=O)OCc1ccccc1	8.42
COc1ccc2[nH]cc(CCNC(=O)c3ccco3)c2c1	12.3
